Reference: PubChem BioAssay (NCI)
Several values for one entry are separate records, joined by “and”; a condition that tells them apart may be missing. Equal entries are not always repeated. This is part of a sample that, as a whole, favours compounds with a hit. Of some 83,000 tested, about 20% had one in any assay.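 Each cell line was grown in a 96-well plate and treated with one concentration of compound for 48 hours. Values below 10 were considered active.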 Activity calls are given as the source filed them.

Columns and labels:
Assay in all cases: NCI-60 one-dose screen, 48 h (100 = growth as untreated, 0 = no growth, -100 = all killed)
Settings in all cases: 10 µM unless noted
SK-MEL-2 melanoma = tested on: SK-MEL-2 melanoma
EKVX NSCLC = tested on: EKVX NSCLC
SN12C renal = tested on: SN12C renal
UO-31 renal = tested on: UO-31 renal
TK-10 renal = tested on: TK-10 renal
ACHN renal = tested on: ACHN renal
A498 renal = tested on: A498 renal
CCRF-CEM leukemia = tested on: CCRF-CEM leukemia
MOLT-4 leukemia = tested on: MOLT-4 leukemia
SR leukemia = tested on: SR leukemia
RPMI-8226 leukemia = tested on: RPMI-8226 leukemia
OVCAR-8 ovarian = tested on: OVCAR-8 ovarian
OVCAR-5 ovarian = tested on: OVCAR-5 ovarian
OVCAR-4 ovarian = tested on: OVCAR-4 ovarian
SK-OV-3 ovarian = tested on: SK-OV-3 ovarian
IGROV1 ovarian = tested on: IGROV1 ovarian
OVCAR-3 ovarian = tested on: OVCAR-3 ovarian
HS 578T breast = tested on: HS 578T breast
NCI/ADR-RES ovarian = tested on: NCI/ADR-RES ovarian

Row | SMILES | growth (SK-MEL-2 melanoma) | growth (EKVX NSCLC) | growth (SN12C renal) | growth (UO-31 renal) | growth (TK-10 renal) | growth (ACHN renal) | growth (A498 renal) | growth (CCRF-CEM leukemia) | growth (MOLT-4 leukemia) | growth (SR leukemia) | growth (RPMI-8226 leukemia) | growth (OVCAR-8 ovarian) | growth (OVCAR-5 ovarian) | growth (OVCAR-4 ovarian) | growth (SK-OV-3 ovarian) | growth (IGROV1 ovarian) | growth (OVCAR-3 ovarian) | growth (HS 578T breast) | growth (NCI/ADR-RES ovarian)
1 | O=C(O)CCCCc1ccc([N+](=O)[O-])cc1 | 98.9% (inactive) and 113% (inactive) | 107% (inactive) and 126% (inactive) | 98.9% (inactive) and 96.5% (inactive) | 82.4% (inactive) and 73.3% (inactive) | 106% (inactive) and 99.4% (inactive) | 103% (inactive) and 98.5% (inactive) | 84.4% (inactive) and 127% (inactive) | 97.1% (inactive) and 91.2% (inactive) | 99.4% (inactive) and 88.5% (inactive) | 105% (inactive) and 89.5% (inactive) | 95.4% (inactive) and 87.7% (inactive) | 114% (inactive) and 102% (inactive) | 116% (inactive) and 89.9% (inactive) | 101% (inactive) and 106% (inactive) | 109% (inactive) and 106% (inactive) | 98.1% (inactive) and 95.9% (inactive) | 106% (inactive) and 121% (inactive) | 127% (inactive) and 104% (inactive) | 101% (inactive) and 107% (inactive)
2 | OCCN1CCN(CCO)CC1 | 104% (inactive) and 97.3% (inactive) and 115% (inactive) | 107% (inactive) and 85.1% (inactive) and 114% (inactive) | 98.1% (inactive) and 89.2% (inactive) and 112% (inactive) | 81.9% (inactive) and 89.7% (inactive) and 86.7% (inactive) | 93.6% (inactive) and 107% (inactive) and 108% (inactive) | 99.1% (inactive) and 98% (inactive) and 104% (inactive) | 110% (inactive) and 95.5% (inactive) and 101% (inactive) | 99.5% (inactive) and 88.4% (inactive) and 98% (inactive) | 92.9% (inactive) and 96.2% (inactive) and 97.8% (inactive) | 99.5% (inactive) and 117% (inactive) and 98.8% (inactive) | 100% (inactive) and 95.5% (inactive) | 101% (inactive) and 97.4% (inactive) | 111% (inactive) and 91.2% (inactive) and 105% (inactive) | 124% (inactive) and 97.7% (inactive) | 104% (inactive) and 106% (inactive) and 109% (inactive) | 113% (inactive) and 90.8% (inactive) and 112% (inactive) | 119% (inactive) and 108% (inactive) and 109% (inactive) | 106% (inactive) and 98.7% (inactive) and 112% (inactive) | 100% (inactive) and 94% (inactive) and 120% (inactive)
3 | CN(Cc1ccccc1)Cc1ccccc1 | 104% (inactive) | 102% (inactive) | 101% (inactive) | 93% (inactive) | 88.2% (inactive) | 108% (inactive) | 114% (inactive) | 115% (inactive) | 122% (inactive) | 105% (inactive) | 110% (inactive) | 117% (inactive) | 103% (inactive) | 113% (inactive) | 113% (inactive) | 99.4% (inactive) | 106% (inactive) | – | 102% (inactive)
4 | COc1ccccc1/C=N\N=C(N/N=C/c1ccccc1OC)N/N=C/c1ccccc1OC | 47.5% (inactive) and 31.8% (inactive) | 74.4% (inactive) and 48.3% (inactive) | 77.2% (inactive) and 28.4% (inactive) | 50.4% (inactive) and -10.3% (active) | 110% (inactive) and 57.7% (inactive) | 63.8% (inactive) and 40.6% (inactive) | 100% (inactive) and 72.2% (inactive) | – | 31.1% (inactive) and 8.9% (active) | 19.9% (inactive) and 19.6% (inactive) | 26.7% (inactive) and -8.79% (active) | 69% (inactive) and 23.3% (inactive) | 94.6% (inactive) and 52.1% (inactive) | 29.2% (inactive) | 73.7% (inactive) and 49.8% (inactive) | 87.7% (inactive) and 26.3% (inactive) | -6.91% (active) and 19.3% (inactive) | 99.5% (inactive) and 33.8% (inactive) | 45.4% (inactive) and 19.1% (inactive)
5 | O=C1c2ccccc2C(=O)c2c(NCCNCCO)ccc(NCCNCCO)c21 | -75.2% (active) and -0.89% (active) and -16.8% (active) | 38.4% (inactive) and 48.9% (inactive) | -0.766% (active) and 4.9% (active) and 7.36% (active) | -5.63% (active) and 55.9% (inactive) and 44.7% (inactive) | 21.8% (inactive) and 54.6% (inactive) and 38.8% (inactive) | 17.9% (inactive) and 24.5% (inactive) and 22.7% (inactive) | -4.91% (active) and 79.3% (inactive) and 29.9% (inactive) | 153% (inactive) and 10.2% (inactive) and 1.67% (active) | 143% (inactive) and -3.2% (active) and -1.56% (active) | – | 55.6% (inactive) and 54% (inactive) and 33.8% (inactive) | 0.849% (active) and 17.5% (inactive) | -51.8% (active) and 43.9% (inactive) and 35.5% (inactive) | -16.3% (active) and 1.58% (active) and 1.59% (active) | – | 29.1% (inactive) and 16.9% (inactive) | 64.1% (inactive) and 44.1% (inactive) | – | -24.9% (active) and 93.1% (inactive) and 102% (inactive)
6 | OC(COc1cccc2ccccc12)CN1CCN(c2ccc(Cl)cc2)CC1 (centres undefined) | 103% (inactive) and 98.8% (inactive) | 108% (inactive) and 94.9% (inactive) | 98.5% (inactive) and 97.8% (inactive) | 80.2% (inactive) and 63.6% (inactive) | 70.8% (inactive) and 101% (inactive) | 68.6% (inactive) and 102% (inactive) | 92.3% (inactive) and 77% (inactive) | – | 110% (inactive) | 113% (inactive) and 75.2% (inactive) | 68.2% (inactive) | 79.8% (inactive) and 87.1% (inactive) | 84.1% (inactive) and 87.3% (inactive) | 35.2% (inactive) and 92.1% (inactive) | – | 103% (inactive) and 84.8% (inactive) | 83.2% (inactive) and 116% (inactive) | 68% (inactive) and 116% (inactive) | 88.6% (inactive) and 83.4% (inactive)
7 | CC1=C(/C=C/C(C)=C/C=C/C(C)=C/C(=O)Nc2ccc(O)cc2)C(C)(C)CCC1 | 78.6% (inactive) | 64.7% (inactive) | 39.2% (inactive) | -4.99% (active) | 103% (inactive) | 52.2% (inactive) | 71.4% (inactive) | 19.5% (inactive) | 7.55% (active) | -4.85% (active) | – | 65.9% (inactive) | 89.9% (inactive) | 44.3% (inactive) | 69.3% (inactive) | -0.235% (active) | 27.8% (inactive) | 63.3% (inactive) | 39.1% (inactive)
8 | O=S(=O)(Nc1ccccc1)C1CCCCC1 | 103% (inactive) | 104% (inactive) and 97.2% (inactive) | 94.9% (inactive) and 120% (inactive) | 77.2% (inactive) and 88.3% (inactive) | 103% (inactive) and 102% (inactive) | 110% (inactive) and 103% (inactive) | 104% (inactive) and 95.9% (inactive) | 105% (inactive) | 83% (inactive) and 92.4% (inactive) | 92.1% (inactive) and 90.5% (inactive) | 93.9% (inactive) and 106% (inactive) | 110% (inactive) and 108% (inactive) | 107% (inactive) and 104% (inactive) | 108% (inactive) and 117% (inactive) | 107% (inactive) and 103% (inactive) | 105% (inactive) and 127% (inactive) | 111% (inactive) and 104% (inactive) | 123% (inactive) and 108% (inactive) | 112% (inactive) and 105% (inactive)
